GLS inhibitor: glutaminase GLS (human) inhibition. 410,000 tested, 0.21% active. O94925. AID 624170. Potency, µM (series often up to 45.5 µM), most hits filed as inhibitors. GLS enzymatic activity, qHTS titration
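Compounds were pin-transferred onto hKGA, after which L-glutamine (1 mM solution) and a detection mix of glutamate oxidase, HRP and Amplex Red were added. Initial and 30 min RT fluorescence reads were collected.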
JMJD2A Tudor: JMJD2A Tudor domain (human) inhibition; O75164; AlphaScreen JMJD2A-Tudor / H3K4me3 peptide binding; Potency, µM (series often up to 114 µM), usual class: inhibitors; 390,000 tested, 4.4% active; AID 504339; further: nearly all actives have a fitted effect of over 50% in size
HP1b binding inh: blocks HP1-beta chromodomain binding to methylated histone tails | AlphaScreen HP1-beta / biotin-H3K9me3 peptide binding | Potency, µM (top dose mostly 114 µM), hits mostly inhibitors | P83916 | 390,000 tested, 0.56% active; further: nearly all actives have a fitted effect of over 70% in size
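AlphaScreen: HP1-beta (50 nM) preformed 30 min with biotin-H3(1-18)K9me3 peptide (50 nM) in PBS pH 7.4, 0.01% Tween-20. Compound added for 30 min at RT, then streptavidin donor/nickel chelate acceptor beads (10 ug/mL) for 30 min.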
BAZ2B block: BAZ2B (human) inhibition | Q9UIF8 | AlphaScreen BAZ2B-H3K14Ac peptide displacement | Potency, µM (highest dose often 114 µM), usual class: inhibitors | 360,000 tested, 4.4% active | AID 504333; further: nearly all actives have a fitted effect of over 60% in size
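Complex of BAZ2B and biotin-H3K14Ac (50 nM apiece) forms over 30 min at RT, then faces library compounds up to 110 uM for another 30 min; AlphaScreen beads added, 20 min dark incubation, luminescence read.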
G9a inh: G9a (human) methyltransferase inhibition. G9a H3K9 monomethylation, AlphaScreen, 2 h. Potency, µM (top dose mostly 102 µM), hits mostly inhibitors. AID 504332. 350,000 tested, 8.8% active; further: nearly all actives have a fitted effect of over 75% in size
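Methyltransferase reactions run at room temperature for 2 h (20 nM enzyme, 500 nM biotin-H3K9 peptide, 20 uM SAM) after a 15 min compound preincubation; product detected by AlphaScreen beads and anti-H3K9me1 antibody.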
Each line names hits and unclear results; the compound was inactive in the other large screens. Sampled rows, rich in hits. Any-hit rate of the full collection: about 10%. The call rests on the fitted dose curve; in most records, active means well fitted curve in the direction sought with a large enough effect; inconclusive means small, poorly fitted or top-dose-only effect, or another doubt; inactive means no such curve, though single readings can be large; an effect the other way counts as inactive or inconclusive.

COC(=O)C(C(=O)OC)C(c1ccccc1)C(C(=O)c1ccccc1)[N+](=O)[O-] (stereo unspecified)	G9a inh 50.1µM
Cc1ccccc1OCCCN1CCCC1	JMJD2A Tudor 3.5µM, G9a inh 40µM
Cc1cc2ccccn2c1C(=O)c1ccc([N+](=O)[O-])o1	JMJD2A Tudor inconclusive, BAZ2B block 10µM, G9a inh inconclusive
CCn1c(CC(C)C)n[nH]c1=S	JMJD2A Tudor inconclusive (no result: G9a inh)
COc1cccc(-n2c(SC)nnc2-c2cnccn2)c1	none
COc1ccc(-c2nc3cnc(OC)nc3n(CCc3ccccc3)c2=O)cc1	none (no result: GLS inhibitor, JMJD2A Tudor, HP1b binding inh, BAZ2B block)
OC[C@H]1O[C@@H](c2nc3ccc(-c4nc(-c5ccc(Br)cc5)no4)cc3[nH]2)C[C@@H]1O	none (no result: JMJD2A Tudor, HP1b binding inh, BAZ2B block, G9a inh)
O=C(Nc1ccccc1)N1CCCC2(CCN(C(=O)c3cccc(F)c3)CC2)C1	none (no result: GLS inhibitor, JMJD2A Tudor, HP1b binding inh, BAZ2B block)
Cc1ccc(CN2CCC(C(=O)NCCC(C)C)CC2)o1	JMJD2A Tudor 44.7µM, HP1b binding inh inconclusive, BAZ2B block inconclusive, G9a inh 31.6µM
COc1cc2c[n+](C)c3c4ccccc4ccc3c2cc1OC	none (no result: BAZ2B block, G9a inh)
COc1ccc(-n2c(-c3cnccn3)n[nH]c2=S)cc1	JMJD2A Tudor 8.9µM, BAZ2B block inconclusive, G9a inh 5µM
COc1cccc(C(=O)NCCCNC(=O)c2ccco2)c1	none
CC(=O)CSc1nsc(SCC(C)=O)c1C#N	G9a inh 8.9µM
COc1cc2c(cc1NC(=O)COC(=O)CNS(=O)(=O)c1ccc(C)cc1)oc1ccccc12	G9a inh 39.8µM
Cc1nc(SCC(=O)Nc2nc3ccccc3s2)c(C#N)c(C)c1C	G9a inh 10µM
O=C1NC(=O)/C(=C\c2ccc(O)cc2O)S1	GLS inhibitor inconclusive, JMJD2A Tudor 20µM, HP1b binding inh inconclusive, BAZ2B block 28µM, G9a inh 18µM
COc1cccc(/C=N/Nc2ncnc(Cl)c2N)c1O	BAZ2B block 7.9µM
Cc1ccc(OCC(=O)NNC(=O)c2cccnc2)cc1	G9a inh 79.4µM
CC(Cc1ccc(O)c(O)c1)C(C)Cc1ccc(O)c(O)c1 (stereo unspecified)	JMJD2A Tudor 22.4µM, HP1b binding inh inconclusive (no result: BAZ2B block, G9a inh)
CC(O)(c1ccccc1)c1nc(-c2cc3ccccc3o2)cs1 (stereo unspecified)	none (no result: JMJD2A Tudor, HP1b binding inh, BAZ2B block, G9a inh)
Cc1ccc(C)c(N2CCN(C(=O)Cn3c(C)c4cnn(-c5ccccc5)c(=O)c4c3C)CC2)c1	JMJD2A Tudor inconclusive, BAZ2B block inconclusive
CC(C)Cn1c(-c2nn(C)cc2Cl)n[nH]c1=S	JMJD2A Tudor 8.91µM, G9a inh 10µM
Cc1n[nH]c(=O)c2c(NC(=O)COC(=O)c3cc(F)cc(F)c3)oc(C)c12	G9a inh 44.7µM
Cc1ccc(S(=O)(=O)N2C[C@H]3N(C(=O)OC(C)C)N(C(=O)OC(C)C)C[C@H](OC(=O)Nc4cccs4)[C@@]3(O)C2)cc1	none (no result: JMJD2A Tudor, HP1b binding inh, BAZ2B block, G9a inh)
CN(C)c1ccc(CNC(=O)CCCN2C(=O)CCn3nc(-c4cccn4C)cc32)cc1	JMJD2A Tudor inconclusive, BAZ2B block 39.8µM, G9a inh inconclusive
CCOC(=O)Cc1[nH]nc2c1C(c1cc(OC)ccc1OC)C(C#N)=C(N)O2 (stereo unspecified)	JMJD2A Tudor inconclusive, BAZ2B block inconclusive
CCOc1cc(CNc2cccc3[nH]c(C)nc23)ccc1OC	JMJD2A Tudor inconclusive, BAZ2B block inconclusive, G9a inh 50µM
Cc1ccccc1/C=N/n1c(C2CCCCC2)n[nH]c1=S	GLS inhibitor inconclusive, G9a inh 12.6µM
O=C(NCc1ccc(F)cc1)c1cccc2c1C(=O)c1ccc(N3CCOCC3)cc1S2(=O)=O	JMJD2A Tudor 79.4µM
CC(CNC(=O)Cc1ccc(NC(=O)N2CCSc3ncccc32)cc1)c1ccccc1 (stereo unspecified)	none
CCN(Cc1ccccc1)c1ccc(/C=N/NS(=O)(=O)c2ccc(C)c([N+](=O)[O-])c2)cc1	JMJD2A Tudor inconclusive, HP1b binding inh inconclusive, BAZ2B block inconclusive, G9a inh 8.9µM
Cc1cccc(N2C(=O)/C(=C/c3cccnc3)SC2=S)c1	JMJD2A Tudor inconclusive, BAZ2B block inconclusive, G9a inh 15.8µM
CC12CN3CC(C)(CN(C1)C3c1ccc3ccccc3c1O)C2=O (stereo unspecified)	JMJD2A Tudor inconclusive, G9a inh 1.58µM
Cc1ccc2nc(-c3ccc(N4C(=NC(=O)CCC(=O)O)SC5CS(=O)(=O)CC54)cc3)sc2c1 (stereo unspecified)	GLS inhibitor inconclusive, JMJD2A Tudor inconclusive, HP1b binding inh inconclusive, BAZ2B block inconclusive, G9a inh 44.7µM
Cc1nc2ccc(NC(=O)c3ccc(Cl)c([N+](=O)[O-])c3)cc2s1	G9a inh inconclusive

Assay outcomes from PubChem.
